Results filed as inconclusive are left out. The source made the active and inactive calls. The call rests on the fitted dose curve; in most records, active means well fitted curve in the direction sought with a large enough effect in the repeat runs; inconclusive means weak or mixed curves; inactive means no such curve, though single readings can be large; an effect the other way counts as inactive or inconclusive.
Key:
[1] = qHTS RealTime-Glo MT Cell Viability Assay in HEK293 cells - 16 hour (AID 1224872); further: top concentration of the series differs between compounds; nearly all actives have a fitted effect of over 50% in size
Outline: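 Homogeneous bioluminescent viability format in HEK293 cells (600 cells/well). Following 5 h at 37 C/5% CO2, 23 nL compound was pintooled; the signal was measured repeatedly during 40 h incubation.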

[2] = qHTS RealTime-Glo MT Cell Viability Assay in HepG2 cells - 8 hour (AID 1224873); further: nearly all actives have a fitted effect of over 55% in size
Outline: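 Real-time viability: cells seeded at 600 per well together with NanoLuc and cell-permeant prosubstrate, compounds added after 5 h incubation. Luminescence tracked at 0, 8, 16, 24, 32 and 40 h of exposure.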

[3] = qHTS RealTime-Glo MT Cell Viability Assay in HEK293 cells - 40 hour (AID 1224874); details: RealTime-Glo luminescence; max response: stronger effect = lower value; further: nearly all actives have a fitted effect of over 50% in size
Outline: (§1)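 Viable HEK293 cells reduce a cell-permeant prosubstrate; the product diffuses out and is consumed by NanoLuc in the medium to give light. Compounds went in after a 5 h incubation and plates were read over the treatment course.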

[4] = A CellTox Green Cytotoxicity Assay to monitor cytotoxicity in HEK293 cells - 24 hour (AID 1224875); further: series mostly up to about 77 µM; nearly all actives have a fitted effect of over 45% in size
Outline: (§2)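 Fluorescence intensity, read at 0, 8, 16, 24, 32 and 40 h of compound treatment, reflected dye binding to DNA of dead HEK293 cells; compounds (23 nL, DMSO) were added 5 h after plating cells with reagent.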

[5] = A CellTox Green Cytotoxicity Assay to monitor cytotoxicity in HepG2 cells - 16 hour (AID 1224876); further: nearly all actives have a fitted effect of over 45% in size
Outline: (§3)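 Using 1536-well format, dye-containing HepG2 suspension was seeded, allowed 5 h at 37 C/5% CO2, dosed by pintool with compounds, positive and negative controls, and imaged for fluorescence across 40 h.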

[6] = qHTS RealTime-Glo MT Cell Viability Assay in HepG2 cells - 32 hour (AID 1224877); further: nearly all actives have a fitted effect of over 55% in size
Outline: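 Cell number in HepG2 cultures estimated from NanoLuc luminescence generated by metabolic reduction of a prosubstrate by living cells. The homogeneous, nonlytic format allowed repeated reads at 0, 8, 16, 24, 32 and 40 h of compound exposure.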

[7] = A CellTox Green Cytotoxicity Assay to monitor cytotoxicity in HepG2 cells - 24 hour (AID 1224878); further: nearly all actives have a fitted effect of over 45% in size
Outline: as §3

[8] = A CellTox Green Cytotoxicity Assay to monitor cytotoxicity in HepG2 cells - 40 hour (AID 1224879); further: nearly all actives have a fitted effect of over 40% in size
Outline: as §3

[9] = qHTS RealTime-Glo MT Cell Viability Assay in HEK293 cells - 0 hour (AID 1224880); further: top concentration of the series differs between compounds; nearly all actives have a fitted effect of over 45% in size
Outline: as §1

[10] = A CellTox Green Cytotoxicity Assay to monitor cytotoxicity in HEK293 cells - 32 hour (AID 1224881); further: nearly all actives have a fitted effect of over 40% in size
Outline: as §2
On the % scale 0 is the no-effect control and ±100 the full control effect.

O=C(NCO)NCO
inactive: Potency [1] | Potency [2] | max response [3] 2.7% | Potency [4] | Potency [5] | Potency [6] | Potency [7] | Potency [8] | outcome [9] | Potency [10]

N#CCCC#N
inactive: Potency [1] | Potency [2] | max response [3] 17.5% | Potency [4] | Potency [5] | Potency [6] | Potency [7] | Potency [8] | outcome [9] | Potency [10]

CC(=O)CC(c1ccc(Cl)cc1)c1c(O)c2ccccc2oc1=O (centres undefined)
inactive: Potency [1] | Potency [2] | max response [3] -9.42% | Potency [4] | Potency [5] | Potency [6] | Potency [7] | Potency [8] | outcome [9] | Potency [10]

CC1=NNC(=O)N(/N=C/c2cccnc2)C1
inactive: Potency [1] | Potency [2] | max response [3] 3.94% | Potency [4] | Potency [5] | Potency [6] | Potency [7] | Potency [8] | outcome [9] | Potency [10]

Nc1cnn(-c2ccccc2)c(=O)c1Cl
inactive: Potency [1] | Potency [2] | max response [3] 20.5% | Potency [4] | Potency [5] | Potency [6] | Potency [7] | Potency [8] | outcome [9] | Potency [10]

COc1cc(OC)nc(NC(=O)NS(=O)(=O)c2ncccc2C(=O)N(C)C)n1
inactive: Potency [1] | Potency [2] | max response [3] 7.6% | Potency [4] | Potency [5] | Potency [6] | Potency [7] | Potency [8] | outcome [9] | Potency [10]

O=CNC(N1CCN(C(NC=O)C(Cl)(Cl)Cl)CC1)C(Cl)(Cl)Cl (centres undefined)
inactive: Potency [1] | Potency [2] | max response [3] -2.73% | Potency [4] | Potency [5] | Potency [6] | Potency [7] | Potency [8] | outcome [9] | Potency [10]

NC(=S)C(N)=S
inactive: Potency [1] | Potency [2] | max response [3] 4.8% | Potency [4] | Potency [5] | Potency [6] | Potency [7] | Potency [8] | outcome [9]

BrCCCCCCBr
inactive: Potency [1] | Potency [2] | max response [3] 2.7% | Potency [4] | Potency [5] | Potency [6] | Potency [7] | Potency [8] | outcome [9] | Potency [10]

CSc1ccc(C(=O)C(C)(C)N2CCOCC2)cc1
inactive: Potency [1] | Potency [2] | max response [3] 0.297% | Potency [4] | Potency [5] | Potency [6] | Potency [7] | Potency [8] | outcome [9] | Potency [10]

CC(N)=S
inactive: Potency [1] | Potency [2] | max response [3] 1.38% | Potency [4] | Potency [5] | Potency [6] | Potency [7] | Potency [8] | outcome [9] | Potency [10]

CC(=O)CCc1ccc2c(c1)OCO2
inactive: Potency [1] | Potency [2] | max response [3] 0.514% | Potency [4] | Potency [5] | Potency [6] | Potency [7] | Potency [8] | outcome [9] | Potency [10]

CCN(Cc1ccc(Cl)nc1)/C(=C/[N+](=O)[O-])NC
inactive: Potency [1] | Potency [2] | max response [3] 2.66% | Potency [4] | Potency [5] | Potency [6] | Potency [7] | Potency [8] | outcome [9] | Potency [10]

CCC(Cl)[N+](=O)[O-] (centres undefined)
inactive: Potency [1] | Potency [2] | max response [3] 4.31% | Potency [4] | Potency [5] | Potency [6] | Potency [7] | Potency [8] | outcome [9] | Potency [10]

CCOC(=O)N(C)C(=O)CSP(=S)(OCC)OCC
inactive: Potency [1] | Potency [2] | max response [3] -10% | Potency [4] | Potency [5] | Potency [6] | Potency [7] | Potency [8] | outcome [9] | Potency [10]

CC(C)NCC(O)c1ccc(N)c(C#N)c1 (centres undefined)
inactive: Potency [1] | Potency [2] | max response [3] 2.86% | Potency [4] | Potency [5] | Potency [6] | Potency [7] | Potency [8] | outcome [9] | Potency [10]

C[N+](C)=CCl
inactive: Potency [1] | Potency [2] | max response [3] 17.5% | Potency [4] | Potency [5] | Potency [6] | Potency [7] | Potency [8] | outcome [9] | Potency [10]

COc1cc(OC)nc(Oc2cccc(Oc3nc(OC)cc(OC)n3)c2C(=O)O)n1
inactive: Potency [1] | Potency [2] | max response [3] -0.579% | Potency [4] | Potency [5] | Potency [6] | Potency [7] | Potency [8] | outcome [9] | Potency [10]

Cc1nnc2n1-c1sc(CCC(=O)N3CCOCC3)cc1C(c1ccccc1Cl)=NC2
inactive: Potency [1] | Potency [2] | max response [3] -16.7% | Potency [4] | Potency [5] | Potency [6] | Potency [7] | Potency [8] | outcome [9] | Potency [10]

CCOP(=O)(OCC)OP(=O)(OCC)OCC
inactive: Potency [1] | Potency [2] | max response [3] 5.24% | Potency [4] | Potency [5] | Potency [6] | Potency [7] | Potency [8] | outcome [9] | Potency [10]

OC(c1ccccc1)(c1ccccc1)C1CCNCC1
inactive: Potency [1] | Potency [2] | max response [3] -12.9% | Potency [4] | Potency [5] | Potency [6] | Potency [7] | Potency [8] | outcome [9] | Potency [10]

CC(C)CP(=S)(S)CC(C)C
inactive: Potency [1] | Potency [2] | max response [3] 3.1% | Potency [4] | Potency [5] | Potency [6] | Potency [7] | Potency [8] | outcome [9] | Potency [10]

C[C@@H]1CN(C2CCC(C#N)(c3ccc(F)cc3)CC2)CC[C@]1(C(=O)O)c1ccccc1 (some centres undefined)
inactive: Potency [1] | Potency [2] | max response [3] 2.36% | Potency [4] | Potency [5] | Potency [6] | Potency [7] | Potency [8] | outcome [9] | Potency [10]
